From the OligoGym collection come the findings set out here.
Also: reference of the scale not given here.

The target of the assay is DOCK1. In words: pooled miR-30 sensor sort-seq; sequence = guide strand. The settings on record: shRNA.
As to TACATCATCACTACACAGCTTC, the sensor-assay potency score (higher = more potent) came to 0.384. In the case of TTGGAGACACACCTCAACCAAC it was -1.22. The sequence TTCGTAACGTGTAACCTCGGTA registered a sensor-assay potency score (higher = more potent) of -0.19. In the case of TATTATATCTGTTACATCCATC it was -0.566; in that of TTGTCTGTTAATATCTATGTTC, -0.583; in that of TTGTACTGTTCGTCTCCTCTGC, 0.121. Next, AACACTTTTGTCAACTTCGTGT: 0.131; TATCTTGTGTTGACCAAGGTTG: -0.193; TTAGAGTCCTGTGATGACCTGT: 0.59. Next, TTTCACATCGTTGACGATCGTT: -0.0463; TTACAATCTGCTCTGACACTGG: 0.172; TTCTTTGTTCTCGTCGTGCATG: -1.13. As to TTAACAGTCTCAAACCAGCGTG, the sensor-assay potency score (higher = more potent) is -0.984.

TTCACATCGTTGACGATCGTTG showed a sensor-assay potency score (higher = more potent) of -0.549.

Take TCATCGTACACAGACACCGTGA: the sensor-assay potency score (higher = more potent) was -0.406. TTAGACTTTTTTCGTAACGTGT showed a sensor-assay potency score (higher = more potent) of -0.535.
